Among the data in PubChem BioAssay (NCI) are growth values, retold here.

The panel holds about 83,000 compounds, 20% with a hit somewhere; the sample as a whole holds those more often.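 Each cell line was grown in a 96-well plate and treated with one concentration of compound for 48 hours. Values below 10 were considered active.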 Unmarked numbers belong to inactive results. Activity calls are given as the source filed them.

Some test systems named below: T-47D breast; BT-549 breast; MDA-MB-435 melanoma; SW-620 colon; MCF7 breast; HCT-116 colon; HCC-2998 colon; KM12 colon.
Common to all, as to test: NCI-60 one-dose screen, 48 h (100 = growth as untreated, 0 = no growth, -100 = all killed)
What all share (conditions): 10 µM unless noted

In the case of `O=C(CSc1nc2ccccc2[nH]1)Nc1ccc(-c2nc3ccccc3s2)c(Cl)c1`, the growth was -12.7% (active) with T-47D breast; 47.4% in the assay on BT-549 breast; 13.2% with MDA-MB-435 melanoma; 22.1% in the assay on SW-620 colon; 6.26% (active) with MCF7 breast; -90.2% (active) in the assay on HCT-116 colon. The growth in the assay with HCC-2998 colon is 95.3%.
As for `COc1ccc(-c2cnoc2-c2ccc(OC)cc2O)cc1`, the growth was 40.3% in the assay with T-47D breast; 56.5% in the assay with BT-549 breast; -29.4% (active) in the assay with MDA-MB-435 melanoma; 11% in the assay on SW-620 colon; 19.6% in the assay with MCF7 breast; 16.5% with HCT-116 colon. Besides, the values for the growth in the assay on HCC-2998 colon and in the assay with KM12 colon were 32% and 19.2%, respectively.
In the case of `COc1cc(-c2nn(-c3cccc(NC(=O)Nc4cc(C(F)(F)F)cc(C(F)(F)F)c4)c3)cc2-c2ccncc2)ccc1Cl`, the growth in the assay on T-47D breast is 4.45% (active); in the assay on BT-549 breast it was -8.96% (active); in the assay on MDA-MB-435 melanoma, -58.3% (active); with SW-620 colon it was -2.89% (active); in the assay with MCF7 breast, 1.74% (active); in the assay with HCT-116 colon, -43.6% (active). In addition, the growth in the assay with HCC-2998 colon is -10.8% (active); in the assay on KM12 colon, -14.8% (active).
As to `CN1CCN(Cc2ccc(NC(=O)c3cncc(C#Cc4cnc(N)c5ccncc45)c3)cc2C(F)(F)F)CC1`, the growth in the assay on T-47D breast was 43.2%; in the assay on BT-549 breast, 49.2%; in the assay with MDA-MB-435 melanoma, 9.96% (active); in the assay on SW-620 colon, 3.27% (active); in the assay with MCF7 breast it was 35.6%; in the assay on HCT-116 colon it was 8.86% (active). In addition, the growth in the assay with HCC-2998 colon was 33%; in the assay on KM12 colon, 9.68% (active).
Consider `O=C1c2c(c3c4ccccc4n(CCCCCCBr)c3c3[nH]c4ccccc4c23)C(=O)N1O`, for which the growth with T-47D breast was 4.32% (active); with BT-549 breast, -3.13% (active); in the assay with MDA-MB-435 melanoma, 0.62% (active); in the assay on SW-620 colon, 15.1%; in the assay on MCF7 breast, 2.38% (active); in the assay on HCT-116 colon, 6.41% (active). Moreover, the growth in the assay on HCC-2998 colon is 18.3%; with KM12 colon, 10.8%.
In the case of `Cc1cc(N/N=C/c2nc(-c3ccccc3)oc2C)c2cc(Br)ccc2n1`, the growth in the assay with T-47D breast is 75.6%; with BT-549 breast it was 93.4%; with MDA-MB-435 melanoma, 43.4%; in the assay with SW-620 colon, 28.4%; in the assay with MCF7 breast it was 46.2%; with HCT-116 colon, 42%. The growth in the assay on HCC-2998 colon was 100%; with KM12 colon, 82%.
Regarding `COc1ccccc1CNCCCN1C(=O)c2ccc3c4c(ccc(c24)C1=O)C(=O)N(CCCNCCCCNCCCN)C3=O`, the growth in the assay on T-47D breast is -36.4% (active); with BT-549 breast, -22.1% (active); in the assay with MDA-MB-435 melanoma, -13.4% (active); in the assay on SW-620 colon it was -36.5% (active); in the assay with MCF7 breast, -38.4% (active); in the assay with HCT-116 colon it was -2.94% (active). The growth was -39% (active) in the assay on HCC-2998 colon and -18.7% (active) with KM12 colon.
With `COc1cc(NCCCCCN)c2ncccc2c1`, the growth with T-47D breast was 96.2%; in the assay on BT-549 breast, 113%; in the assay on MDA-MB-435 melanoma, 114%; in the assay with SW-620 colon it was 99.4%; with MCF7 breast, 83.2%; in the assay with HCT-116 colon, 89.1%. For the same molecule, the growth was 125% with HCC-2998 colon and 109% in the assay with KM12 colon.
As to `COc1ccc(/C(C#N)=C/c2cc(OC)c(OC)c(OC)c2)cc1`, the growth was 44.1% with T-47D breast; 40.7% in the assay with BT-549 breast; -48.8% (active) in the assay on MDA-MB-435 melanoma; 26.3% in the assay with SW-620 colon; 18.6% with MCF7 breast; 20.2% in the assay on HCT-116 colon. For the same molecule, the growth with HCC-2998 colon is 72%; in the assay with KM12 colon, 29.3%.
As for `C=C1C(=O)O[C@H]2[C@H]1CC/C(Cn1cc(CNC(=O)Cc3cn(C(=O)c4ccc(Cl)cc4)c4ccc(OC)cc34)nn1)=C\CC[C@@]1(C)O[C@@H]21`, the growth in the assay with T-47D breast was -61.6% (active); with BT-549 breast it was -3.93% (active); in the assay on MDA-MB-435 melanoma it was -63.2% (active); in the assay with SW-620 colon, -67.4% (active); in the assay with MCF7 breast it was -62.7% (active); in the assay on HCT-116 colon it was -95% (active). In addition, the results for the growth in the assay on HCC-2998 colon and in the assay on KM12 colon were 8.2% (active) and 41.9%, respectively.
As for `COc1ccc(C2=Nn3c(nnc3-n3nc(C)cc3C)SC2)cc1`, the growth is 77.6% in the assay on T-47D breast; 18.6% in the assay on BT-549 breast; -16.1% (active) in the assay with MDA-MB-435 melanoma; 21.7% with SW-620 colon; 16.9% in the assay with MCF7 breast; 5.57% (active) with HCT-116 colon. Also, the growth was 4.24% (active) with HCC-2998 colon and 10% in the assay with KM12 colon.
In the case of `COc1ccc(S(=O)(=O)NCCCNc2nccc(-c3c(-c4cccc([N+](=O)[O-])c4)nc4sccn34)n2)cc1`, the growth in the assay with T-47D breast is 3.31% (active); with BT-549 breast, 36.5%; in the assay with MDA-MB-435 melanoma, 42.1%; in the assay with SW-620 colon, 91.4%; in the assay with MCF7 breast it was 34.5%; in the assay on HCT-116 colon, 48.7%. Further, the growth in the assay with HCC-2998 colon is 82.1%; with KM12 colon, 28.9%.
For `CCN1CCN(CC(=O)N2c3cccc4cccc(c34)N(C(=O)CN3CCN(CC)CC3)C2c2cn(-c3ccccc3)nc2-c2cccc([N+](=O)[O-])c2)CC1`, the growth in the assay on T-47D breast is -70.7% (active); with BT-549 breast, 80.7%; in the assay on MDA-MB-435 melanoma, -75.7% (active); with SW-620 colon, -43.6% (active); in the assay on MCF7 breast it was -29% (active); in the assay on HCT-116 colon it was -54.9% (active). Also, the growth in the assay with HCC-2998 colon is -49.1% (active); in the assay on KM12 colon, 23.4%.
Take `N/C(=N\C(N)=N\c1nc2ccccc2s1)c1ccncc1`: the growth is 65.4% in the assay on T-47D breast; 61.7% in the assay on BT-549 breast; 1.82% (active) in the assay with MDA-MB-435 melanoma; 35.2% in the assay on SW-620 colon; 42.4% in the assay with MCF7 breast; 47.7% in the assay on HCT-116 colon. In addition, the growth with HCC-2998 colon was 79.1%; in the assay with KM12 colon, 52.1%.
`COc1cc(/C=C/C(=O)c2ccc(Nc3ncnc4cc(OC)c(OC)cc34)cc2)cc(OC)c1`: the growth was 100% in the assay with T-47D breast; 105% with BT-549 breast; 51.8% in the assay on MDA-MB-435 melanoma; 109% in the assay on SW-620 colon; 73% in the assay with MCF7 breast; 30.8% in the assay on HCT-116 colon. The growth in the assay with HCC-2998 colon was 106%; with KM12 colon, 82.9%.
